The text below walks through data of the supplement of paper PMC12645437, “Orthogonal IMiD-Degron Pairs Induce Selective Protein Degradation in Cells” (ACS Chemical Biology, 2025).

Whole data set: some 8,300 sequences, median “log2 fold change of degron read counts, EGFP-low vs EGFP+ sorted cells (limma voom), compound-induced degradation” near -1.1, cut for the highest 2% near 3.2. Many of the other results were omitted from the sample, so the highest values are more common in it than they were.

The target in this assay is T1, CRBN, Q96SW2.
T1 chain: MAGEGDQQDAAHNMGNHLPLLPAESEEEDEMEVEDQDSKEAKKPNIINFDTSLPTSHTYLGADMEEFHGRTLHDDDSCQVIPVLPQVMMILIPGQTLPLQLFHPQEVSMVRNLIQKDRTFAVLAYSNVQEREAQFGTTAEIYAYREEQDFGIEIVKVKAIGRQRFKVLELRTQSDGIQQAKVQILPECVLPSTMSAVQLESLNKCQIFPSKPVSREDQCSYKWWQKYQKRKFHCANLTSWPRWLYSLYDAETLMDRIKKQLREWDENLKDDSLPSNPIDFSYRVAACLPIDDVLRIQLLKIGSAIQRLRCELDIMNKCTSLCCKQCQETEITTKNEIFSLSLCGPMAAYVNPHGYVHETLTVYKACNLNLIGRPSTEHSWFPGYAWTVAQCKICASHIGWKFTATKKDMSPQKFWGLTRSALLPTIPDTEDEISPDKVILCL
The assay can be described thus: log2 fold change of degron read counts, EGFP-low vs EGFP+ sorted cells (limma voom), compound-induced degradation; higher = more compound-induced degradation of the degron-EGFP fusion; degrons are variants of IKZF1/3 zinc finger 2; compound dose not given here. Particulars: Jurkat, 18 h. The procedure:
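Pooled library of 8380 IKZF3 ZF2 degron mutants (positions 146-167 varied within the IKZF3 130-189 degron; only the varied core is printed, flanks not printed) fused to EGFP with IRES-mCherry, lentivirally expressed in Jurkat cells. mCherry+ cells were treated with one IMiD compound for 18 h (dose not stated) and FACS-sorted into EGFP-low and EGFP+ populations. Degron sequences were counted by NGS, and log2FC (EGFP-low vs EGFP+) was estimated by limma voom over 3 biological replicates.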

Where [1] appears, read: compound: compound 19 (5-tert-butyl-thalidomide).
[2] abbreviates: compound: compound 22 (5-morpholino-thalidomide).
[3] abbreviates: compound: compound 33 (diphenyl IMiD analogue).
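Note: pooled lentiviral library of zinc finger degron-EGFP fusions in mCherry-positive Jurkat cells, FACS-sorted after compound exposure, with degron abundance counted by next-generation sequencing.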

On to FNCPICGAEFTQKGNLLRHIKL [46F_47N_49P_50I_52G_53A_54E_55F_67L_, Q9UKT9], for which the “log2 fold change of degron read counts” value runs as follows: under setting [1], 1.92; under setting [2], 0.348; under setting [3], 0.475; (compound: thalidomide) 0.897.
As to FECDICGARFTQKGNLLRHIKL [46F_47E_49D_50I_52G_53A_54R_55F_67L_, Q9UKT9], the “log2 fold change of degron read counts” value reads like this: under setting [1], -0.106; under setting [2], -1.6; under setting [3], -0.318; (compound: thalidomide) 1.69.
The matching figures for FRCPICGHKFTQKGNLLRHIKL [46F_47R_49P_50I_52G_53H_54K_55F_67L_, Q9UKT9]: -2.46, -2.78, -1.61 and -1.55.
As to FSCNQCGRMFTQKGNLLRHIKL [46F_47S_49N_50Q_52G_53R_54M_55F_67L_, Q9UKT9], the “log2 fold change of degron read counts” value was -2.45 under setting [1], -3.15 under setting [2], -2.32 under setting [3] and -2.79 (compound: thalidomide).
Turning to FHCNQCGHKFTQKGNLLRHIKL [46F_47H_49N_50Q_52G_53H_54K_55F_67L_, Q9UKT9], the “log2 fold change of degron read counts” value was -2.56 under setting [1], -3.05 under setting [2], -2.84 under setting [3] and -2.45 (compound: thalidomide).
Regarding FDCPICGRRFTQKGNLLRHIKL [46F_47D_49P_50I_52G_53R_54R_55F_67L_, Q9UKT9], the “log2 fold change of degron read counts” value by setting is: under setting [1], 2.15; under setting [2], 0.908; under setting [3], 1.08; (compound: thalidomide) 2.66.
As to LCCNQCGFHCTQKGNLLRHIKL [46L_47C_49N_50Q_52G_53F_54H_55C_67L_, Q9UKT9], the “log2 fold change of degron read counts” value was -2.15 under setting [1], -2.61 under setting [2], -1.7 under setting [3] and -1.96 (compound: thalidomide).
FDCSVCGHPFTQKGNLLRHIKL [46F_47D_49S_50V_52G_53H_54P_55F_67L_, Q9UKT9]: the “log2 fold change of degron read counts” value is, setting by setting: under setting [1], -1.84; under setting [2], -2.36; under setting [3], -2.33; (compound: thalidomide) -1.9.
As to FKCDVCGAYFTQKGNLLRHIKL [46F_47K_49D_50V_52G_53A_54Y_55F_67L_, Q9UKT9], the “log2 fold change of degron read counts” value reads like this: under setting [1], -2.99; under setting [2], -3.36; under setting [3], -3.07; (compound: thalidomide) -2.83.
FECDVCGADFTQKGNLLRHIKL [46F_47E_49D_50V_52G_53A_54D_55F_67L_, Q9UKT9]: the “log2 fold change of degron read counts” value runs as follows: under setting [1], -3.21; under setting [2], -3.19; under setting [3], -1.99; (compound: thalidomide) -2.31.
Taken in the same sequence, the figures for FWCPICGRPFTQKGNLLRHIKL [46F_47W_49P_50I_52G_53R_54P_55F_67L_, Q9UKT9] were 2.01, 0.778, 1.24 and -0.187.
With FWCPQCGAKFTQKGNLLRHIKL [46F_47W_49P_50Q_52G_53A_54K_55F_67L_, Q9UKT9], the “log2 fold change of degron read counts” value runs as follows: under setting [1], 1.29; under setting [2], 2.33; under setting [3], -0.101; (compound: thalidomide) -0.258.
For FACEICGAQFTQKGNLLRHIKL [46F_47A_49E_50I_52G_53A_54Q_55F_67L_, Q9UKT9], the “log2 fold change of degron read counts” value under setting [1] was determined as 3.66, the “log2 fold change of degron read counts” value under setting [2] stood at 2.38, the “log2 fold change of degron read counts” value under setting [3] is 1.15 and the “log2 fold change of degron read counts” value (compound: thalidomide) was found to be 1.07.
In the case of FNCEICGAQFTQKGNLLRHIKL [46F_47N_49E_50I_52G_53A_54Q_55F_67L_, Q9UKT9], the “log2 fold change of degron read counts” value reads like this: under setting [1], 2.88; under setting [2], 1.44; under setting [3], 0.527; (compound: thalidomide) 0.564.
As to FCCEICGAQFTQKGNLLRHIKL [46F_47C_49E_50I_52G_53A_54Q_55F_67L_, Q9UKT9], the “log2 fold change of degron read counts” value runs as follows: under setting [1], 3.18; under setting [2], 2.58; under setting [3], 2.74; (compound: thalidomide) 2.27.
Regarding FKCEICGAQFTQKGNLLRHIKL [46F_47K_49E_50I_52G_53A_54Q_55F_67L_, Q9UKT9], the “log2 fold change of degron read counts” value by setting is: under setting [1], 0.105; under setting [2], -2.17; under setting [3], -1.89; (compound: thalidomide) -0.0845.
Regarding FGCEICGAQFTQKGNLLRHIKL [46F_47G_49E_50I_52G_53A_54Q_55F_67L_, Q9UKT9], the “log2 fold change of degron read counts” value came out at 3.48 under setting [1], 2.64 under setting [2], 1.18 under setting [3] and 1.14 (compound: thalidomide).
As for FVCEICGAQFTQKGNLLRHIKL [46F_47V_49E_50I_52G_53A_54Q_55F_67L_, Q9UKT9], the “log2 fold change of degron read counts” value reads like this: under setting [1], 0.913; under setting [2], 2.56; under setting [3], 2.86; (compound: thalidomide) 3.22.
For FTCDQCGASFTQKGNLLRHIKL [46F_47T_49D_50Q_52G_53A_54S_55F_67L_, Q9UKT9], the “log2 fold change of degron read counts” value is -1.41 under setting [1], -1.1 under setting [2], -0.521 under setting [3] and -1.39 (compound: thalidomide).
The matching figures for FRCEICGRAFTQKGNLLRHIKL [46F_47R_49E_50I_52G_53R_54A_55F_67L_, Q9UKT9]: -1.67, -1.99, 0.837 and 0.0765.
Regarding LWCNQCGFLCTQKGNLLRHIKL [46L_47W_49N_50Q_52G_53F_54L_55C_67L_, Q9UKT9], the “log2 fold change of degron read counts” value by setting is: under setting [1], -0.0173; under setting [2], -0.578; under setting [3], -0.261; (compound: thalidomide) -0.106.
As for LACEICGFACTQKGNLLRHIKL [46L_47A_49E_50I_52G_53F_54A_55C_67L_, Q9UKT9], the “log2 fold change of degron read counts” value runs as follows: under setting [1], 3.1; under setting [2], 2.3; under setting [3], 0.347; (compound: thalidomide) 0.922.
Take LQCEICGFACTQKGNLLRHIKL [46L_47Q_49E_50I_52G_53F_54A_55C_67L_, Q9UKT9]: the “log2 fold change of degron read counts” value turned out to be 2.27 under setting [1], 1.95 under setting [2], 1.57 under setting [3] and 3.4 (compound: thalidomide).
Turning to LECEICGFACTQKGNLLRHIKL [46L_47E_49E_50I_52G_53F_54A_55C_67L_, Q9UKT9], the “log2 fold change of degron read counts” value by setting is: under setting [1], 0.666; under setting [2], -1.22; under setting [3], 0.464; (compound: thalidomide) 1.55.
Consider LCCEICGFACTQKGNLLRHIKL [46L_47C_49E_50I_52G_53F_54A_55C_67L_, Q9UKT9], for which the “log2 fold change of degron read counts” value runs as follows: under setting [1], 1.77; under setting [2], 1.67; under setting [3], 1; (compound: thalidomide) 1.51.
With LYCEICGFACTQKGNLLRHIKL [46L_47Y_49E_50I_52G_53F_54A_55C_67L_, Q9UKT9], the “log2 fold change of degron read counts” value under setting [1] stood at 3.17, the “log2 fold change of degron read counts” value under setting [2] was found to be 3.5, the “log2 fold change of degron read counts” value under setting [3] is 2.65 and the “log2 fold change of degron read counts” value (compound: thalidomide) turned out to be 1.71.
On to LICEICGFACTQKGNLLRHIKL [46L_47I_49E_50I_52G_53F_54A_55C_67L_, Q9UKT9], for which the “log2 fold change of degron read counts” value stood at 0.692 under setting [1], 2.24 under setting [2], 1.68 under setting [3] and 2.74 (compound: thalidomide).
For the sequence LGCEICGFACTQKGNLLRHIKL [46L_47G_49E_50I_52G_53F_54A_55C_67L_, Q9UKT9], the “log2 fold change of degron read counts” value under setting [1] was 0.464, the “log2 fold change of degron read counts” value under setting [2] was -0.188, the “log2 fold change of degron read counts” value under setting [3] is -0.784 and the “log2 fold change of degron read counts” value (compound: thalidomide) was -0.556.
For LWCEICGFACTQKGNLLRHIKL [46L_47W_49E_50I_52G_53F_54A_55C_67L_, Q9UKT9], the “log2 fold change of degron read counts” value by setting is: under setting [1], 2.64; under setting [2], 3.24; under setting [3], 2.31; (compound: thalidomide) 1.06.
The matching figures for LSCEICGFACTQKGNLLRHIKL [46L_47S_49E_50I_52G_53F_54A_55C_67L_, Q9UKT9]: 2.2, 2.05, 0.991 and 1.15.
